# Measurements as given in the supplement of paper PMC5499739.
# The full ranking holds about 16,000 sequences; the median of “Z-score” is about -0.37, and the highest 2% start at about 3.2. What follows is part of a selection rich in the highest values, with near analogues and random picks from the rest.
# Tested on: RBM10 RRM1-ZnF (GST-tagged construct)
# Assay: RNAcompete 7-mer binding Z-score; higher = stronger binding preference
# Summary of the method: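 GST-tagged RBM10 constructs (20 pmol) were mixed with a designed pool of 241 399 RNAs up to 41 nt (1.5 nmol), transcribed from microarray-derived DNA templates. Mixing was in 1 ml Hepes pH 7.8 buffer with KCl, NaCl, glycerol, DTT, BSA and glutathione Sepharose beads. Binding ran 30 min at 4°C, followed by four 2-min washes at 4°C, and bound RNA was identified by microarray hybridisation. Each heptamer motif received a one-sided Z-score for enrichment across probes containing it.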
row,Sequence,RNAcompete 7-mer binding Z-score
1,UAGCGAG,0.826
2,GUUGCGU,0.257
3,GGAUGUG,3.43
4,CGAAGGA,1.62
5,UUGGGAU,2
6,CGUGCUG,-0.149
7,GAUCAGA,0.316
8,ACUGGGG,1.89
9,CACGGGA,1.5
10,AUGGUGA,2.6
11,UUUCUUA,-0.727
12,CGUAGGU,0.949
13,UAGGGUU,3.33
14,GUGUGGG,3.93
15,CACGGGU,1.99
16,UUGUGGG,2.83
17,ACUAUCU,-0.759
18,AAGGGAU,3.65
19,CGGGAUA,1.56
20,UUGCACU,-0.639
21,CGGGUAG,2.18
22,CCCUUAU,-0.831
23,AUAGAAU,-0.132
24,AGAUGAG,1.43

row,Sequence,RNAcompete 7-mer binding Z-score
1,GCGUGGG,3.53
2,AAGGUAA,2.97
3,UAGGUCC,-0.165
4,AGGGUAU,3.69
5,GGGAGAU,2.7
6,AGGGAAU,3.05
7,CUACAGA,-0.636
8,CGGUAAA,0.29
9,ACCGGGU,0.631
10,GGAUGGA,4.23
11,UGGGUGA,3.38
12,CGUGCGG,1.09
13,CCUCUUA,-0.85
14,GAAGGAU,3.32
15,GGGGGGG,3.4
16,UAAAGGG,2.85
17,AACCCCA,-0.483
18,UCAUUAA,-0.509
19,GGAGGGC,3.13
20,GGUGGUG,3.56
21,CACAAAA,-0.581
22,CGUGAGG,1.35
23,GCAUUCG,-0.444
24,CCAGACC,-0.642

row,Sequence,RNAcompete 7-mer binding Z-score
1,GCCAGUA,-0.288
2,CGAUUGG,0.949
3,AAAUGGA,3.63
4,AGAUAGG,2.44
5,UUGCAGA,-0.171
6,GAGGGUG,3.75
7,CAGGUGA,1.49
8,AAGGUUU,2.51
9,UGUAGGG,3.6
10,CAUCCGC,-0.847
11,GACCAUU,-0.915
12,GGCCUAU,-0.565
13,GCGCAAA,-0.181
14,UGAAGGG,3.82
15,UGGGGCU,2.3
16,CUAGGAG,0.608
17,AGUGUGG,2.95
18,CCUCGGG,0.423
19,CGAGCGG,3.69
20,CUGUUCU,-0.847
21,ACAGGGU,2.94
22,ACAGGGA,3
23,CUUACCC,-0.792
24,UGUGGGA,2.87

row,Sequence,RNAcompete 7-mer binding Z-score
1,GUCCAGA,-0.474
2,AUGGGAG,3.64
3,GGUGGGC,3.3
4,UGUUGUC,-0.574
5,UAACUAU,-0.617
6,UAUGGAA,1.22
7,CAGGGUG,3.21
8,AGAAUCC,-0.785
9,GGAACGG,4.07
10,GACUUGA,-0.496
11,GGGGAAG,4.31
12,AGGGUAC,2.1
13,UGUACAU,-0.422
14,UGUGGUG,1.84
15,UUGGUGG,2.48
16,GGGGGCA,2.92
17,UUACGCU,-0.5
18,UUUCGAA,-0.678
19,GCGGUUG,1.42
20,GGGAGUA,2.53
21,AGGUUGG,3.06
22,UAGGGGG,3.97
23,AUGGACA,1.95
24,CGACCUG,-0.571

row,Sequence,RNAcompete 7-mer binding Z-score
1,CCUCAUC,-0.737
2,AGAAGGA,3.99
3,CGUUACU,-0.558
4,CAGGGCG,2.02
5,UAGGGCG,2.22
6,GGCCUGC,-0.428
7,CGGGGUU,2.77
8,UGGAAGG,4.12
9,UAAGGAG,1.97
10,AUUGGGG,3.01
11,UACGUGU,-0.318
12,GCGUUUA,-0.535
13,AGUGUCC,-0.604
14,CACUAGC,-0.633
15,AGCAUAA,-0.292
16,AUCGGGU,1.7
17,UCCAACU,-0.85
18,GGGUAGU,3.11
19,UGUAGGU,1.75
20,UUAGGGA,2.03
21,ACCAGCC,-0.672
22,UUAGGCU,0.095
23,GGAAGGA,4.79
24,UUUGCGU,-0.642

row,Sequence,RNAcompete 7-mer binding Z-score
1,CGAGGGA,2.84
2,CAAUUAA,-0.633
3,ACGGUGG,2.76
4,GCAAGGG,3.46
5,CAAAAGG,0.888
6,AGGUAUG,2.16
7,UGGCUAG,0.391
8,GUAAGGG,3.85
9,GUGGGCC,1.46
10,CCCCAAA,-0.6
11,GAUGUUA,-0.116
12,CAGGGGA,2.99
13,GAGGAGA,1.69
14,CUGAAGG,1.22
15,GCGGGGC,2.47
16,CCAAUCU,-0.802
17,GAUGAGU,1.06
18,GCUGAAG,0.699
19,UCGACGA,-0.327
20,AAUCGAA,-0.181
21,UGUUUAG,-0.0155
22,CCGGGGU,2.08
23,AACCAUC,-0.763
24,GAAUGGG,4.76

row,Sequence,RNAcompete 7-mer binding Z-score
1,AGGCGCA,0.0528
2,UGAGCGG,2.38
3,GGGUGUG,3.76
4,CAAGGGG,2.79
5,AUGGGUA,3.54
6,GCAAGGU,1.94
7,GCGGUGU,1.1
8,CAGCAAC,-0.539
9,UGACACG,0.0138
10,CCCGAGG,0.384
11,AGGUUCA,-0.0285
12,GGAAGGU,4.23
13,UAUUGGC,-0.201
14,UUGGGAA,2.12
15,AUAAAGU,-0.155
16,AAUGGGG,4.2
17,GCCAGCG,-0.0544
18,GGUGGCA,2.02
19,GAGCGAC,0.192
20,AAGGGAC,3.18
21,UGCUAGA,-0.233
22,AACGCUG,-0.5
23,GAGUGGC,1.53
24,UUUUAUC,-0.873

row,Sequence,RNAcompete 7-mer binding Z-score
1,AGAAGUA,0.173
2,GGAUAGG,4.11
3,GUCGUAG,0.056
4,GAGCUGG,1.88
5,AUAUCCU,-0.789
6,CAAAGGG,2.23
7,UUUCGUC,-0.811
8,AUAGGCA,0.686
9,UGUUGAG,0.716
10,AAGACUC,-0.561
11,GAGGUGG,3.35
12,UUCCGGC,-0.649
13,UGGGAGC,2.86
14,AAGGUGU,2.55
15,AAACUAG,-0.327
16,CGGCGGA,0.862
17,CCAGGGU,1.29
18,UAGGGGU,3.9
19,GGGAGGA,3.47
20,AUGCGUU,-0.405
21,CAUGGAA,1.1
22,GCCGUUA,-0.607
23,GAAGUGC,0.29
24,AGGGAUA,4.2

row,Sequence,RNAcompete 7-mer binding Z-score
1,UAGGGCU,1.42
2,AUGGGGA,4.27
3,UUGGGAC,1.58
4,AGAAGGG,3.86
5,AUACAUA,-0.269
6,CUGGGGU,2.18
7,CCGGAGC,0.0625
8,GCAGGAA,1.77
9,UGGGAGA,2.78
10,AGGAAGG,4.31
11,GAGGAAG,3.26
12,UGUGGGU,3.46
13,GAGGUGA,2.56
14,UUUUUAA,-0.652
15,GCACACU,-0.295
16,CGACGCA,-0.36
17,UUGGGGC,1.95
18,CAAGGGA,2.42
19,UGGGAGU,2.27
20,CAAUGAA,-0.496
21,GAUUGGG,3.62
22,UAAGGGU,3.44
23,GGACAAU,0.927
24,UAAGGUA,1.5

row,Sequence,RNAcompete 7-mer binding Z-score
1,CGGAGGU,2.41
2,GGUCGGU,1.24
3,AUAAGGG,3.77
4,GCUUGUC,-0.665
5,GGUGGGU,3.78
6,CGUCUGC,-0.759
7,CUGCGCU,-0.633
8,CGGGUCU,0.339
9,GUAGAUG,1.93
10,AGGGUGU,3.11
11,UCUGUGA,-0.581
12,CGGGUUG,2.79
13,GAAACGU,-0.00246
14,GCGAGGG,3.54
15,GGUUUGG,3.62
16,UAAACAA,-0.392
17,CGGGUGA,2.66
18,UAGUGGA,1.54
